One experiment addresses Albumin (Bos taurus) (UniProt P02769). As to the kind of experiment: compounds binding labelled BSA control protein – biochemical, small-molecule microarray, Alexa647 label, 635/667 nm fluorescence, artefact control for SMM control protein annotation, profiling panel (AID 1118).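 Also: score merges 667 nm emission intensity and signal-to-noise per printed compound spot.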 To be noted: BSA-A647 binding, fluorescence 635 nm, higher = more signal.
A short description of experiment [1]: probe aXIP binding to arrayed compounds – biochemical, NeuroSMM set, 635/667 nm fluorescence, primary screen (AID 1119).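 Also: probe is the protein aXip251-270 applied at 1 µg/mL to compound-printed slides; binding of probe to printed compounds measured as 667 nm fluorescence plus signal to noise.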 To be noted: small-molecule microarray, higher = more signal, called active from +8 up or from −8 down.
A short description of experiment [2]: probe aNOTCH3 binding on compound microarray – biochemical, small-molecule microarray, 635/667 nm fluorescence, primary screen (AID 1120).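 Also: probe is a biotin-tagged antibody raised against NOTCH3 rather than NOTCH3 protein; score merges spot fluorescence near 667 nm with spot signal to noise.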 The note with it: higher = more signal.
A short description of experiment [3]: probe aNOTCH2 binding on compound microarray – biochemical, small-molecule microarray, 635/667 nm fluorescence, primary screen (AID 1121).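 Also: score merges feature fluorescence read at 667 nm with its signal to noise.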 The note with it: higher = more signal.
The target in experiment [4] is Carbonic anhydrase 2 (Homo sapiens) (UniProt P00918). In words: compounds binding carbonic anhydrase 2 – biochemical, small-molecule microarray, Alexa647-labelled CAII, profiling panel (AID 1122). To be noted: CAII-A647 binding fluorescence, higher = more signal.
Experiment [5] can be described thus: COS7 lysate on small-molecule microarray, probe aHis, 635 nm (AID 1123).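 Also: z-score combines 667nm fluorescence intensity with signal-to-noise per printed compound spot.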 To be noted: COS7 cell lysate, fluorescence, higher = more signal.
The nature of experiment [6]: probe aLAP1 signal on lysate-treated microarray – cell lysate, small-molecule microarray, COS7 lysate, primary screen (AID 1124).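 Also: lysate comes from COS7 cells expressing LAP1 and is applied at 0.3 µg/mL; score merges spot fluorescence near 667 nm with signal-to-noise over triplicate slides.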 To be noted: probe aLAP1, fluorescence, higher = more signal.
A further experiment concerns Sam68 (KHDRBS1). In words: compounds binding KHDRBS1 protein – biochemical, small-molecule microarray, 635 nm fluorescence, primary screen (AID 1125).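 Also: score merges 667 nm channel intensity with signal to noise over triplicate slides.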 The note with it: higher = more signal.
Experiment [7] deals with Chordin-like protein 2 (CHRDL2). In words: compounds binding chordin-like 2 – biochemical, small-molecule microarray, 635 nm fluorescence, primary screen (AID 1126).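 Also: printed compound slides probed with Chrdl2 protein at 4 µg/mL for 1 h at 4 C; score merges 667 nm emission intensity with signal to noise over three replicate slides.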 The note with it: fluorescence 635 nm, higher = more signal.
Experiment [8] deals with Concanavalin-A (Canavalia ensiformis) (UniProt P02866). As to the kind of experiment: compounds binding concanavalin A lectin – biochemical, small-molecule microarray, Alexa647 label, 635 nm, artefact control for SMM control protein annotation, primary screen (AID 1127).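 Also: z combines 667 nm emission intensity with signal-to-noise across three replicate slides.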 To be noted: ConA-A647 binding fluorescence, higher = more signal.
Chain of Concanavalin-A (Canavalia ensiformis) (P02866 whole entry, looked up): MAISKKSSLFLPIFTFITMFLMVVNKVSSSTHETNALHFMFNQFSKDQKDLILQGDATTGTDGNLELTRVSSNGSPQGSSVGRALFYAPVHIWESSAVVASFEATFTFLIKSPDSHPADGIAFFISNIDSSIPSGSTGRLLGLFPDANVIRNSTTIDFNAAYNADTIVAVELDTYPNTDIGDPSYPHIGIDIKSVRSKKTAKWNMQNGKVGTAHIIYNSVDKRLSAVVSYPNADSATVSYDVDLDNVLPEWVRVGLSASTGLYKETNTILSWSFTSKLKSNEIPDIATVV

Active and inactive are the calls of the source.

Chain of Albumin (Bos taurus) (P02769 whole entry, looked up): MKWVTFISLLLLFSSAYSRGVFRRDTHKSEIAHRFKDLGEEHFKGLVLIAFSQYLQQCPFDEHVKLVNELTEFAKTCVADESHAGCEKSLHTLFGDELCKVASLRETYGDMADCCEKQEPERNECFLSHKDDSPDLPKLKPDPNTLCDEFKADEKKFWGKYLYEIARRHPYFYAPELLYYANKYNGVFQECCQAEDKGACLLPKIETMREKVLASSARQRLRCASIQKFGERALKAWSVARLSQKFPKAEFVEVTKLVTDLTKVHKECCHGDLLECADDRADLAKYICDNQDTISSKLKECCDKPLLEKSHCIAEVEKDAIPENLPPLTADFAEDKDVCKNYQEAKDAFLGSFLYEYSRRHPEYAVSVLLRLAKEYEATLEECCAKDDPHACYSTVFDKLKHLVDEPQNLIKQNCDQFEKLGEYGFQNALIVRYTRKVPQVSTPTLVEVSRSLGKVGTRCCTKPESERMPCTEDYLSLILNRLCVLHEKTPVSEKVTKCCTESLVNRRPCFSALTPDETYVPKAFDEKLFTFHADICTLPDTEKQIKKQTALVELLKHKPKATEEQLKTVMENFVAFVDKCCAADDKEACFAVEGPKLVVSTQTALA

In the case of `C=CCC(OC(C)=O)[C@@H]1[C@@H](N(Cc2cc3ccccc3o2)C(=O)c2ccc(C)cc2)c2cc(OCCCO)ccc2N1C(=O)c1ccc2ccccc2c1` (stereo not given in full), the composite z-score in the experiment with Albumin (Bos taurus) was 0.767; in experiment [2], 0.0259; in [3] it was -0.101; in experiment [4] it was 0.0486; in experiment [5] it was 0.605; in experiment [6], -0.069. In addition, the composite z-score in the experiment on Sam68 (KHDRBS1) was -0.0437; in [7] it was 0.157; in experiment [8], -0.309. Moreover, in [1], the composite Z-score is 0.698 (inactive).

`CC(C)(C)OC(=O)CC[C@@]1(C(=O)O)N=C(c2ccc(OCCCO)cc2)O[C@@H]1c1ccccc1N=[N+]=[N-]`: the composite z-score is 0.933 with Albumin (Bos taurus); 0.39 in experiment [2]; 0.0309 in experiment [3]; 0.72 in experiment [4]; 1.27 in experiment [5]; 0.298 in [6]. The composite z-score was 1.12 with Sam68 (KHDRBS1), -0.734 in [7] and 0.648 in [8]. Also, the composite Z-score in experiment [1] was 0.0589 (inactive).

`COc1ccc(C(O)C2C=CC3C(=O)N(c4ccccc4)C(=O)C3N2Nc2ccc([N+](=O)[O-])cc2)cc1OCc1ccccc1` (stereo not given): the composite z-score in the experiment with Albumin (Bos taurus) worked out at 0.927; in [2], 1.33; in experiment [3] it was 0.708; in experiment [4] it was 0.591; in experiment [5], 1.53; in experiment [6], 1.22. Further, the composite z-score in the experiment with Sam68 (KHDRBS1) came to 1.16; in experiment [7] it was 0.471; in experiment [8], 1.14. Further, in experiment [1], the composite Z-score was -0.114 (inactive).

With `[N-]=[N+]=Nc1ccccc1[C@H]1OC(c2ccc(OCCCO)cc2)=N[C@@]1(CCS(=O)(=O)c1ccccc1)C(=O)O`, the composite z-score with Albumin (Bos taurus) was 0.622; in experiment [2], -0.0647; in experiment [3], 0.0278; in [4], 0.419; in experiment [5], 2.77; in [6], 0.425. Besides, the composite z-score in the experiment on Sam68 (KHDRBS1) is 0.0569; in [7], -0.378; in [8], 0.475. Besides, the composite Z-score in experiment [1] is 0.254 (inactive).

Take `CN1CCC(CCCO)=CC1c1ccc(CN2CCCC2)cc1` (stereo not given): the composite z-score with Albumin (Bos taurus) was -0.225; in [2], 0.29; in experiment [3], 0.0088; in experiment [4], 0.665; in experiment [5] it was 1.46; in experiment [6], 0.714. The composite z-score with Sam68 (KHDRBS1) was determined as 1.32; in [7], 1.5; in experiment [8], 0.776. The composite Z-score in experiment [1] is -0.554 (inactive).

With `Cc1cc(C)c(C(O)C2C=CC3C(=O)N(C)C(=O)C3N2Nc2ccccc2)c(C)c1` (stereo not given), the composite z-score with Albumin (Bos taurus) was 0.72; in experiment [2] it was 1.35; in experiment [3], 0.818; in experiment [4], 0.784; in [5], 1.2; in [6], 0.781. Further, the composite z-score in the experiment with Sam68 (KHDRBS1) is 0.485; in experiment [7] it was 0.452; in experiment [8], 0.143. Also, in experiment [1], the composite Z-score is 2.43 (inactive).

Regarding `O=C1OCCC=C[C@H]2OC34C=CCN(Cc5ccccc5)C(=O)[C@H]3N(CCCCCO)C(=O)[C@@H]4C12` (stereo not given in full), the composite z-score in the experiment with Albumin (Bos taurus) is 0.863; in experiment [2] it was -0.28; in [3], -0.173; in [4], 0.763; in [5] it was 2.1; in [6], 0.743. Moreover, the composite z-score is 0.954 with Sam68 (KHDRBS1), -1.32 in [7] and -0.262 in experiment [8]. Moreover, the composite Z-score in experiment [1] was 0.452 (inactive).

Regarding `[N-]=[N+]=NCc1ccccc1C[C@]1(C(=O)NCC(O)CO)N=C(c2ccc(OCCCO)cc2)O[C@H]1c1ccccc1N=[N+]=[N-]` (stereo not given in full), the composite z-score is 0.675 with Albumin (Bos taurus); 0.254 in [2]; -0.0059 in experiment [3]; 0.652 in [4]; 1.57 in [5]; 0.0131 in experiment [6]. Also, the composite z-score is 0.283 in the experiment on Sam68 (KHDRBS1), -0.44 in experiment [7] and 0.565 in experiment [8]. The composite Z-score in [1] is 0.529 (inactive).

In the case of `C=C(COC)C(=O)CC[C@@H](OC(=O)c1cccnc1)c1ccc(CO)o1`, the composite z-score with Albumin (Bos taurus) was 0.158; in [2] it was -0.0362; in experiment [3] it was -0.157; in [4], 0.481; in experiment [5] it was 0.387; in experiment [6], 0.823. For the same compound, the composite z-score stood at 0.532 in the experiment on Sam68 (KHDRBS1), 0.739 in [7] and 0.341 in experiment [8]. The composite Z-score in [1] is 0.509 (inactive).

Regarding `CCOC(=O)C[C@H]1[C@H](OC(=O)c2ccc(-c3ccccc3)cc2)[C@@H](NC(=O)c2ccc3ccccc3c2)c2cc(OCCCO)ccc2N1C(=O)Cc1ccc(OC)cc1`, the composite z-score in the experiment with Albumin (Bos taurus) was 0.605; in experiment [2] it was -0.063; in experiment [3] it was -0.11; in experiment [4] it was -0.0752; in experiment [5] it was 0.484; in experiment [6] it was 0.188. The composite z-score was 0.41 with Sam68 (KHDRBS1), -0.887 in [7] and -0.101 in [8]. In addition, the composite Z-score in [1] is -0.608 (inactive).

With `CN(C)C(=O)[C@]1(CCC(=O)OC(C)(C)C)N=C(c2ccc(OCCCO)cc2)O[C@@H]1c1ccccc1N=[N+]=[N-]`, the composite z-score is 0.934 in the experiment with Albumin (Bos taurus); 0.374 in [2]; -0.0985 in [3]; 0.719 in experiment [4]; 3.15 in experiment [5]; 0.964 in experiment [6]. For the same compound, the composite z-score in the experiment with Sam68 (KHDRBS1) was 1.31; in experiment [7] it was -0.516; in experiment [8], 0.858. Further, the composite Z-score in experiment [1] was 0.155 (inactive).

On to `CCOC(=O)C1=CCC(c2ccc([N+](=O)[O-])cc2)N(S(=O)(=O)c2ccc(C)cc2)C1` (stereo not given), for which the composite z-score is 0.261 with Albumin (Bos taurus); 0.0351 in [2]; -0.0439 in [3]; 0.408 in experiment [4]; 1.12 in [5]; 0.279 in experiment [6]. Also, the composite z-score was 0.377 in the experiment on Sam68 (KHDRBS1), -0.0439 in experiment [7] and 0.666 in [8]. Besides, the composite Z-score in experiment [1] was 0.448 (inactive).

Take `COCCOC(=O)N1C(=O)[C@@]2(c3cc(C#CCNC(N)=O)ccc31)[C@H](c1ccc(O)cc1)N1[C@H](c3ccccc3)[C@H](c3ccccc3)OC(=O)[C@H]1[C@@H]2C(=O)NC[C@H](O)c1ccccc1`: the composite z-score was -0.302 with Albumin (Bos taurus); 0.108 in [2]; -0.0165 in [3]; 0.044 in experiment [4]; 0.956 in experiment [5]; 0.608 in experiment [6]. Further, the composite z-score with Sam68 (KHDRBS1) turned out to be 1.13; in experiment [7], 1.38; in experiment [8], 1.16. The composite Z-score in [1] was 0.297 (inactive).

On to `COCCCNC(=O)[C@@]1(CCC(=O)OC(C)(C)C)N=C(c2ccc(OCCCO)cc2)O[C@H]1c1ccccc1CN=[N+]=[N-]`, for which the composite z-score with Albumin (Bos taurus) is 0.642; in experiment [2], 0.433; in experiment [3], 0.0716; in [4], 0.577; in experiment [5] it was 3.34; in experiment [6] it was 1.53. The composite z-score in the experiment with Sam68 (KHDRBS1) was 1.26; in [7], -0.105; in experiment [8], 0.8. For the same compound, the composite Z-score in [1] is -0.371 (inactive).

Turning to `CC(C)CNC(=O)[C@@]1(c2ccc([N+](=O)[O-])cc2)CC(=O)N(CC23CC4CC(CC(C4)C2)C3)[C@@H]1c1ccc(CO)cc1I`, the composite z-score in the experiment with Albumin (Bos taurus) was -0.0275; in experiment [2], 0.54; in experiment [3] it was -0.0001; in experiment [4] it was 0.259; in [5], 2.03; in experiment [6], 0.451. Further, the composite z-score worked out at 1.32 with Sam68 (KHDRBS1), 0.499 in [7] and 0.974 in experiment [8]. The composite Z-score in experiment [1] is 0.493 (inactive).

Consider `COC(=O)[C@]1(Cc2ccccc2N=[N+]=[N-])N=C(c2ccc(OCCCO)cc2)O[C@@H]1c1ccccc1N=[N+]=[N-]`, for which the composite z-score with Albumin (Bos taurus) is 0.308; in experiment [2], -0.0976; in experiment [3] it was -0.148; in experiment [4], 0.595; in experiment [5], 0.794; in experiment [6] it was 0.405. In addition, the figures for the composite z-score (in the experiment with Sam68 (KHDRBS1); in experiment [7]; in experiment [8]) were -0.255, -0.153 and 0.725, respectively. Moreover, in [1], the composite Z-score is -0.47 (inactive).

For `C=CCOC(=O)[C@H]1[C@@H]2C(=O)O[C@@H](c3ccccc3)[C@@H](c3ccccc3)N2[C@@H](c2ccc(OCCOC(=O)[C@@H]3C[C@@H]4C(=O)NCC(=O)N4[C@@H]3c3ccc(O)cc3)cc2)[C@]12C(=O)Nc1ccccc12`, the composite z-score was 0.212 with Albumin (Bos taurus); 0.0006 in experiment [2]; -0.168 in [3]; 0.475 in [4]; 2.45 in experiment [5]; 0.537 in experiment [6]. Besides, the composite z-score came out at 1.29 in the experiment on Sam68 (KHDRBS1), 1.32 in [7] and 1.11 in experiment [8]. In experiment [1], the composite Z-score is 1.07 (inactive).

Source of the values: PubChem BioAssay.
